# AmpC detergent = inhibitors of E. coli AmpC beta-lactamase with detergent. P00811. AmpC hydrolysis of nitrocefin, absorbance 480 nm, 0.01% Triton. Potency, µM (titrated, usually from 114 µM), without a hit: at the top dose activity change, negative = inhibition, actives largely listed as inhibitors. 0.041% of 370,000 active. AID 485294;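 also: potency is read from the fitted curve at half-maximal effect; 0% = no-compound wells and -100% = no-enzyme wells; nearly all actives have a fitted effect of over 25% in size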
# Target sequence (P00811 whole entry, looked up): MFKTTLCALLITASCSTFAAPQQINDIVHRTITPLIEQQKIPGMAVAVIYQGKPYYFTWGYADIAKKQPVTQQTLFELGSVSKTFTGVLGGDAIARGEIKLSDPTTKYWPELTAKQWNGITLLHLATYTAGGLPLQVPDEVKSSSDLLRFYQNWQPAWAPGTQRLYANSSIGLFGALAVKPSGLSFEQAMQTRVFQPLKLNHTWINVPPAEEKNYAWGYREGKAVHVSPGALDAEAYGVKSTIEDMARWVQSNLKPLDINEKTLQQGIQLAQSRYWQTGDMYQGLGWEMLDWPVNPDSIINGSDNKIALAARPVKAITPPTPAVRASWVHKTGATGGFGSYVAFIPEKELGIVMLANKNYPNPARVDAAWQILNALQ
#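 20 mM phosphate pH 7.0 + 0.01% (detergent screen) or 0.0001% Triton X-100; 5.3 nM AmpC reagent; cpd preinc 15 min RT; nitrocefin (800 uM stock) to start; A480 q20 s × 4 min; Activity was normalised to no-enzyme and no-compound control wells.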
# SARS PLpro yeast = inhibitors of SARS-CoV papain-like protease in yeast; S. cerevisiae expressing SARS-CoV PLpro, growth rescue; Potency, µM (series often up to 32.9 µM), for inactives: at the highest dose activity, positive = growth rescue, most hits filed as activators; 0.19% of 330,000 active; AID 485353; calls by dose curve; also: potency is read from the fitted curve at half-maximal effect; 0% is about no effect; nearly all actives have a fitted effect of over 55% in size
# Cycloheximide cs = counter-screen hit for Shiga toxin inhibitors, cycloheximide. cell reporter, cycloheximide protein synthesis inhibition counterscreen. max response, %. 12% of 300,000 active; in the data active = max response mostly above about 13%, no sharp cut-off; inactive = mostly below about 14%; also: read at 38.3 µM for the half of the compounds with a filed dose; 0% is about no effect
# AmpC inh no detg = inhibitors of E. coli AmpC beta-lactamase without detergent; AmpC nitrocefin hydrolysis, absorbance 480 nm, 0.0001% Triton; Potency, µM (highest dose often 57.1 µM), inactives show at the top dose activity change, negative = inhibition, actives largely listed as inhibitors; 0.52% of 330,000 active;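 also: potency is read from the fitted curve at half-maximal effect; plate controls were no compound for no effect and no enzyme for full effect; nearly all actives have a fitted effect of over 20% in size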
#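 20 mM phosphate pH 7.0 + 0.01% (detergent screen) or 0.0001% Triton X-100; 5.3 nM AmpC reagent; cpd preinc 15 min RT; nitrocefin (800 uM stock) to start; A480 q20 s × 4 min; Activity was normalised to no-enzyme and no-compound control wells.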
# AMA1-RON2 inh = AMA1-RON2 (P. falciparum) interaction inhibition. AlphaScreen AMA1-biotinylated RON2 peptide binding. Potency, µM (series often up to 58.2 µM), inactives show top-dose activity change, negative = inhibition, most hits filed as inhibitors. 0.2% of 360,000 active;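 also: potency is read from the fitted curve at half-maximal effect; 0% = vehicle wells and -100% = peptide control; nearly all actives have a fitted effect of over 45% in size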
#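 AMA1 (3D7) with his tag at 25 nM final met compounds first, then biotinylated RON2 peptide at 25 nM; detection used donor plus acceptor beads, 10 µg/mL apiece, read by AlphaScreen after 30 min at room temperature.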
# Shiga inhibitor = blocks Shiga toxin action in Vero cells; Vero cells, Shiga toxin protein synthesis inhibition reporter; inhibition, % at 38.7 µM; 9.2% of 290,000 active; AID 2315; in the data active = inhibition mostly above about 28%, no sharp cut-off; inactive = mostly below about 43%; also: 0% is about no effect
# Active calls of the source: *; ? = inconclusive; nt = not tested or not shown. Many of the other results were omitted from the sample, so hits are more common in it than they were. Unless noted, calls follow the shape of the dose curve; as a rule, active = well fitted curve in the direction sought with a large enough effect; inconclusive = small, poorly fitted or top-dose-only effect, or another doubt; inactive = no such curve, though single readings can be large; an effect the other way counts as inactive or inconclusive.
SMILES,AmpC detergent,SARS PLpro yeast,Cycloheximide cs,AmpC inh no detg,AMA1-RON2 inh,Shiga inhibitor
CN(CCOc1ccc(-c2ccn(S(=O)(=O)c3ccc(Cl)cc3)n2)cc1)c1ccccn1,-11%,-2%,7,-20%,-16%,11
Cc1c(C(=O)NC2=NCCS2)oc2ccccc12,3%,-18%,33*,-14%,9%,56*
COc1ccc(C2Nc3ccccc3C(=O)N2NS(=O)(=O)c2ccccc2)c(OC)c1 (stereo not given),-2%,2%,2,-14%,-7%,-15
c1ccc(C2OCCN3CCCCC23)cc1 (stereo not given),6%,-5%,15,-23%,-16%,6
Cc1cc(C)cc(N2CN=c3s/c(=C\c4ccco4)c(=O)n3C2)c1,-3%,-1%,-2,-29%,11%,-3
O=C(COc1ccccc1)N1CCN(C(=O)COc2ccccc2)CC1,-13%,1%,-6,-2%,7%,-9
CN(C)/C=N/c1ncc(C(=O)OC(C)(C)C)s1,-1%,1%,30*,5%,7%,69*
O=C(CNC(=O)c1ccc(OC(F)F)cc1)NC1CCCc2ccccc21 (stereo not given),-7%,-3%,-1,-10%,1%,3
Cc1cccc(NC2=C(NC(=O)c3ccccc3)C(=O)c3ccccc3C2=O)c1,-12%,-41%,14*,-29%,?,30
O=C1CC(SCCc2nc3ccccc3[nH]2)C(=O)N1c1ccc(F)c(Cl)c1 (stereo not given),nt,nt,nt,nt,3%,nt
O=C(COc1ccc(Cl)cc1)Nc1ccccc1Cl,?,0%,49*,-16%,-9%,76*
O=C1Nc2ccccc2-c2nnnn2C1N1CCC(Cc2ccccc2)CC1 (stereo not given),nt,nt,nt,nt,2%,nt
Cc1ccc(CCSc2ccc(C(C)C)cc2)cn1,-5%,30%,9.2*,-3%,29%,30*
COc1c(O)cc2c(c1O)C(=O)CC(c1ccccc1)O2 (stereo not given),-2%,-4%,44*,-42%,nt,71*
Cc1cc(C(=O)CSc2nn(-c3ccccc3)c(=S)s2)c(C)n1Cc1ccco1,0%,2%,12,28µM*,1%,13
Cc1ccc2nc(N3CCN(C)CC3)c(C=O)c(=O)n2c1,2%,-1%,-2,-10%,6%,-5
COc1cccc(NC(=O)NC2(C(=O)N3CCC(O)CC3)CCCCC2)c1,-6%,-2%,-4,-13%,-3%,-5
CC(C)C1Oc2ccccc2N(CC(=O)N(C)C2CCCCC2)C1=O (stereo not given),1%,-1%,9,27%,0%,-3
Cc1cc(C)n(-c2nc3sc4c(c3c3nnc(SC(C)C)n23)CC(C)(C)OC4)n1,nt,nt,nt,nt,-3%,nt
Cc1cc(C)n2nc(SCCOc3ccccc3F)nc2n1,3%,1%,26*,12%,13%,114*
O=C1NCCc2cc3c(cc21)OCO3,?,-13%,-3,-24%,13%,4
O=C(Nc1cccnc1)c1cc(-c2ccc(Cl)cc2)on1,3%,-3%,40*,-17%,?,152*
O=C(O)CN1CCN(Cc2cccc(Cl)c2)C1=O,-16%,-1%,-3,-17%,-4%,11
CN(C)S(=O)(=O)c1ccc(C(=O)Nc2nc(-c3ccccc3)c(C(=O)c3ccccc3)s2)cc1,?,6%,-2,-19%,-17%,-8
CCOc1ccc(CNc2ccc3c(c2)ncn3C(C)(C)C)cc1,-3%,8%,24*,27%,-26%,40*
SMILES,AmpC detergent,SARS PLpro yeast,Cycloheximide cs,AmpC inh no detg,AMA1-RON2 inh,Shiga inhibitor
COc1ccc(CNC(=O)c2ccc(Br)cc2)cc1,5%,-1%,13*,-3%,nt,63
COc1ccc(OC)c(S(=O)(=O)N2Cc3ccccc3CC2C(=O)Nc2ccc(C)cc2C)c1 (stereo not given),-7%,nt,nt,nt,nt,nt
Cc1cccc(NC(=O)/C=C/c2cccs2)n1,0%,-4%,33*,-24%,3%,40*
NC(N)=NS(=O)(=O)c1ccc(N/C=C/C(=O)c2ccc(Cl)c(Cl)c2)cc1,-1%,0%,2,-41%,-7%,-10
Fc1cc(F)c2nc(N3CCCCC3)sc2c1,-1%,10%,78*,-9%,-5%,115*
O=C(CCSc1ccccc1)Nc1nc2c(s1)COc1ccccc1-2,?,-7%,-1,3.2µM*,56%,12
NC(=O)c1ccc(NC(=O)c2ccc3c(c2)OCO3)cc1,0%,8%,37*,-8%,-1%,112
CSc1ccc(CN(C)C(=O)C(Cc2ccccc2)NC(=O)c2ccccc2)cc1 (stereo not given),3%,-4%,40*,116%,-8%,65*
Cc1ccc(-n2nc3ccc(NC(=O)c4ccco4)cc3n2)cc1,?,-20%,38*,-5%,-2%,51*
CC(=O)C1CCCN(C(=O)c2ccc3nc(Cc4cccc(Cl)c4)oc3c2)C1 (stereo not given),7%,0%,13*,98%,-5%,17
CC(NC(=O)[C@@H](NC(=O)[C@@H]1Cc2ccccc2CN1)C(C)C)c1ccccc1 (stereo not given in full),2%,-1%,-1,-3%,11%,-5
CN(C(=O)c1ccco1)c1nnc(C23CC4CC(CC(C4)C2)C3)s1,-1%,-17%,57*,98%,-8%,83*
CCOc1ccccc1N(C(=O)c1ccco1)C(C(=O)NC1CCCC1)c1cccs1 (stereo not given),1%,-1%,-2,34%,-13%,2
COc1ccc(CN=C(C)c2c(C(F)(F)F)[nH]n(-c3nc4ccccc4s3)c2=O)cc1,0%,-4%,42*,-11%,5%,122*
Cc1cccc(NC(=O)c2cc(-c3cc(C)ccc3O)n[nH]2)c1,-8%,-1%,40*,-30%,72%,108*
CCOC(=O)C1(CCc2ccccc2)CCN(C(=O)c2occc2C)CC1,-3%,0%,9,57%,-6%,21
Cc1cc(NC(=O)CSc2nnc(NCc3ccccc3)s2)no1,-5%,0%,-3,-14%,22%,-4
O=Cc1cn(Cc2ccc(F)cc2)c2ccccc12,?,-1%,-5,-34%,6%,-9
NNC(=O)c1sc(-c2ccccc2)cc1N,2%,1%,19*,-41%,34%,50*
O=C(NC1CC1)c1cc2c(F)cccc2s1,-8%,-2%,33*,-8%,0%,24
CCCC(=O)N/C(N)=N/c1nc2ccccc2o1,-6%,-3%,51*,-28%,94%,87*
Cc1cccc(CN2CCc3c([nH]c4ccccc34)C2C(C)(C)C)n1 (stereo not given),-9%,2%,-2,-11%,-11%,-17
O=C(Cc1ccccc1)O/N=C1\CCCc2ccccc21,0%,-4%,-1,-11%,-2%,45
